Our source for the Potency values is PubChem BioAssay (NCATS).

A short description of assay [1]: Quantitative High-Throughput drug screen in 47 multiple myeloma cell lines against the NCATS MIPE library collection: Delta47_JCRB cell viability assay (AID 1918925; note: nearly all actives have a fitted effect of over 45% in size). In a few lines: (§1)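 Relative luminescence from CellTiter-Glo served as the viability signal, referenced to DMSO-treated (100%) and cell-free medium (0%) controls. Treatment lasted 48 hours at 37C with 500 cells per well.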

A short description of assay [2]: Quantitative High-Throughput drug screen in 47 multiple myeloma cell lines against the NCATS MIPE library collection: EJM_DSMZ cell viability assay (AID 1918926; note: nearly all actives have a fitted effect of over 30% in size). In a few lines: as §1
Assay [3] is described as follows: Quantitative High-Throughput drug screen in 47 multiple myeloma cell lines against the NCATS MIPE library collection: AMO1_DSMZ cell viability assay (AID 1918927; note: nearly all actives have a fitted effect of over 30% in size). In a few lines:
as §1

The nature of assay [4]: Quantitative High-Throughput drug screen in 47 multiple myeloma cell lines against the NCATS MIPE library collection: ARP1_JJKsccF8 cell viability assay (AID 1918928; note: nearly all actives have a fitted effect of over 40% in size). In a few lines:
(§2)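 500 cells/well; MIPE 4.0 library pinned in; 48 h, 37 °C, 5% CO2; CellTiter-Glo ATP luminescence. Controls: DMSO = 100% viability, medium only = 0%.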

Assay [5] can be described thus: Quantitative High-Throughput drug screen in 47 multiple myeloma cell lines against the NCATS MIPE library collection: ARD_JJKsccE7 cell viability assay (AID 1918929). In a few lines: as §1
A short description of assay [6]: Quantitative High-Throughput drug screen in 47 multiple myeloma cell lines against the NCATS MIPE library collection: Karpas620_DSMZ cell viability assay (AID 1918959). Note: nearly all actives have a fitted effect of over 30% in size. In short, it runs like this:
(§3)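 We plated 500 myeloma cells per well, pinned in MIPE 4.0 compounds, and incubated for 48 hours at 37C. ATP was then quantified with CellTiter-Glo, with DMSO and media-only wells defining 100% and 0%.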

Assay [7] can be described thus: Quantitative High-Throughput drug screen in 47 multiple myeloma cell lines against the NCATS MIPE library collection: KHM11_PLB cell viability assay (AID 1918962). Note: nearly all actives have a fitted effect of over 35% in size. In a few lines:
as §3

The nature of assay [8]: Quantitative High-Throughput drug screen in 47 multiple myeloma cell lines against the NCATS MIPE library collection: JIM3_ECACC cell viability assay (AID 1918963; note: nearly all actives have a fitted effect of over 35% in size). In short, it runs like this:
as §3

Assay [9] can be described thus: Quantitative High-Throughput drug screen in 47 multiple myeloma cell lines against the NCATS MIPE library collection: INA6_PLB cell viability assay (AID 1918965; note: nearly all actives have a fitted effect of over 55% in size). In a few lines:
(§4)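 Viability readout: CellTiter-Glo luminescence following 5 min room-temperature incubation with reagent. Prior exposure: 48 h, 37C, humidified 5% CO2, 500 cells per well.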

Assay [10] can be described thus: Quantitative High-Throughput drug screen in 47 multiple myeloma cell lines against the NCATS MIPE library collection: KMS12BM_JCRB cell viability assay (AID 1918971). Note: nearly all actives have a fitted effect of over 35% in size. In short, it runs like this: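 CellTiter-Glo luminescence (ATP) after 48 h compound exposure, 37C/5% CO2; 500 cells/well; MIPE 4.0 approved/investigational drugs pinned in; DMSO = 100%, media only = 0% viability.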

The nature of assay [11]: Quantitative High-Throughput drug screen in 47 multiple myeloma cell lines against the NCATS MIPE library collection: KMS12PE_JCRB cell viability assay (AID 1918972). Note: nearly all actives have a fitted effect of over 30% in size. In short, it runs like this:
as §4

Assay [12] is described as follows: Quantitative High-Throughput drug screen in 47 multiple myeloma cell lines against the NCATS MIPE library collection: KMS21BM_JCRB cell viability assay (AID 1918974). Particulars: ATP luminescence, 48 h; viability: at 45.8 µM (top of the series) unless noted. In a few lines: as §1
Assay [13] in a line: Quantitative High-Throughput drug screen in 47 multiple myeloma cell lines against the NCATS MIPE library collection: KMM1_JCRB cell viability assay (AID 1918960). Note: nearly all actives have a fitted effect of over 30% in size. In short, it runs like this:
as §2

Assay [14] is described as follows: Quantitative High-Throughput drug screen in 47 multiple myeloma cell lines against the NCATS MIPE library collection: JIM1_ECACC cell viability assay (AID 1918964). In a few lines:
as §1

Assay [15] can be described thus: Quantitative High-Throughput drug screen in 47 multiple myeloma cell lines against the NCATS MIPE library collection: H1112_PLB cell viability assay (AID 1918967; note: nearly all actives have a fitted effect of over 30% in size). In short, it runs like this:
as §1

A short description of assay [16]: Quantitative High-Throughput drug screen in 47 multiple myeloma cell lines against the NCATS MIPE library collection: Karpas25_ECACC cell viability assay (AID 1918968; note: nearly all actives have a fitted effect of over 35% in size). In a few lines:
as §1

Assay [17] can be described thus: Quantitative High-Throughput drug screen in 47 multiple myeloma cell lines against the NCATS MIPE library collection: KMS27_JCRB cell viability assay (AID 1918970). Note: nearly all actives have a fitted effect of over 30% in size. In a few lines:
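Each line is seeded at 500 cells per well and treated with library compounds for 48 hours under 37 °C, 5% CO2. CellTiter-Glo is then added for 5 min at room temperature before median relative luminescence is recorded.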

Assay [18] can be described thus: Quantitative High-Throughput drug screen in 47 multiple myeloma cell lines against the NCATS MIPE library collection: KMS20_JCRB cell viability assay (AID 1918973). Note: nearly all actives have a fitted effect of over 45% in size. In a few lines: as §1
Assay [19] can be described thus: Quantitative High-Throughput drug screen in 47 multiple myeloma cell lines against the NCATS MIPE library collection: Karpas417_ECACC cell viability assay (AID 1918961). The note with it: Karpas417 myeloma viability, CellTiter-Glo ATP luminescence, 48 h; viability (% of DMSO): at 45.8 µM (top of the series). In short, it runs like this: as §4
The nature of assay [20]: Quantitative High-Throughput drug screen in 47 multiple myeloma cell lines against the NCATS MIPE library collection: JJN3_DSMZ cell viability assay (AID 1918966; note: nearly all actives have a fitted effect of over 50% in size). In a few lines: as §1

Results filed as inconclusive are left out. A number with no mark means an inactive call. The source made the active and inactive calls. Calls come from the whole dose curve; as a rule, active = well fitted curve in the direction sought with a large enough effect; inconclusive = small, poorly fitted or top-dose-only effect, or another doubt; inactive = no such curve, though single readings can be large; an effect the other way counts as inactive or inconclusive.
Potency is the fitted concentration of half-maximal effect.

Take `CC(C)(C)OC(=O)Nc1ccc(-c2cc(C(=O)NCCCCCCC(=O)NO)no2)cc1`: the Potency in assay [1] is 833 nM (active); in assay [2], 3.72 µM (active); in assay [3] it was 590 nM (active); in [4] it was 743 nM (active); in assay [5], 935 nM (active); in assay [6] it was 2350 nM (active). The Potency in assay [7] is 5900 nM (active); in assay [8], 3720 nM (active); in assay [9], 469 nM (active); in [10] it was 1.66 µM (active); in assay [11], 935 nM (active); in [12], 935 nM (active).
Consider `Cc1nc(N)ncc1-c1nc(N2CCOCC2)c2sc(C(C)(C)O)cc2n1`, for which the Potency in assay [1] was 235 nM (active); in [2] it was 1.48 µM (active); in [3], 1320 nM (active); in assay [4], 105 nM (active); in [5] it was 33.2 nM (active); in [13], 332 nM (active). Further, the Potency in [7] was 662 nM (active); in assay [14] it was 41.8 nM (active); in assay [9], 3720 nM (active); in [15], 6.62 µM (active); in [16], 418 nM (active); in [17], 235 nM (active). Further, the Potency was 8.33 µM (active) in assay [10], 1.32 µM (active) in assay [18] and 1050 nM (active) in assay [12].
For `COC(=O)c1ccc2c(C(=Nc3ccc(N(C)C(=O)CN4CCN(C)CC4)cc3)c3ccccc3)c(O)[nH]c2c1`, the Potency in [1] is 6620 nM (active); in [2], 3.72 µM (active); in [3], 4690 nM (active); in assay [4], 23500 nM (active); in assay [13], 1660 nM (active); in assay [19], 187 nM (active). Besides, the Potency in assay [7] was 26400 nM (active); in assay [9], 8330 nM (active); in assay [20] it was 2350 nM (active); in assay [16], 11800 nM (active); in assay [10] it was 16.6 µM (active); in [11], 526 nM (active). Besides, the Potency in assay [12] was 52.6 nM (active).
With `C=CCn1c(=O)c2cnc(Nc3ccc(N4CCN(C)CC4)cc3)nc2n1-c1cccc(C(C)(C)O)n1`, the Potency is 418 nM (active) in assay [1]; 1.48 µM (active) in assay [2]; 590 nM (active) in [3]; 1180 nM (active) in assay [4]; 264 nM (active) in assay [5]; 332 nM (active) in [13]. The Potency in assay [7] was 833 nM (active); in assay [8], 590 nM (active); in assay [9], 526 nM (active); in assay [20], 743 nM (active); in [15] it was 0.469 µM (active); in [16], 332 nM (active). For the same compound, the Potency in assay [10] was 0.526 µM (active); in [11] it was 118 nM (active); in assay [12], 9350 nM (active).
Turning to `C[C@@H](Oc1cc(-n2cnc3ccc(CN4CCN(C)CC4)cc32)sc1C(N)=O)c1ccccc1C(F)(F)F`, the Potency is 41.8 nM (active) in [1]; 23.5 µM (active) in [2]; 74.3 nM (active) in [3]; 105 nM (active) in assay [4]; 26.4 nM (active) in [5]; 33.2 nM (active) in [13]. In addition, the Potency in assay [8] was 37.2 nM (active); in assay [20] it was 18700 nM (active); in [16] it was 20900 nM (active); in [10] it was 0.0469 µM (active).
In the case of `CC(NCc1ccc2c(c1)nc(NC(=O)c1ccc(-c3cn[nH]c3)s1)n2CC(C)(C)O)C(C)(C)C` (stereo unspecified), the Potency in assay [1] was 83.3 nM (active); in [2], 0.372 µM (active); in assay [3], 166 nM (active); in assay [4], 418 nM (active); in [6] it was 264 nM (active); in [13], 235 nM (active). The Potency is 93.5 nM (active) in assay [7]; 209 nM (active) in assay [8]; 46.9 nM (active) in assay [14]; 83.3 nM (active) in assay [9]; 264 nM (active) in [20]; 264 nM (active) in assay [16]. Further, the Potency in assay [10] was 1.05 µM (active); in assay [11] it was 264 nM (active).
As to `C=CC(=O)Nc1cc2c(Nc3ccc(F)c(Cl)c3)ncnc2cc1C#CC(C)(C)N1CCN(C)CC1`, the Potency in assay [1] is 469 nM (active); in assay [2], 2.09 µM (active); in [3], 662 nM (active); in assay [4], 5900 nM (active); in assay [6] it was 590 nM (active); in assay [13], 1480 nM (active). Also, the Potency in assay [19] was 590 nM (active); in [7], 2090 nM (active); in [14], 1050 nM (active); in [9] it was 418 nM (active); in assay [15] it was 1.87 µM (active); in assay [16], 526 nM (active). Moreover, the Potency is 0.332 µM (active) in [10], 833 nM (active) in [11], 0.296 µM (active) in assay [18] and 332 nM (active) in [12].
For the compound `O=C(O)C1(Cc2cccc(Nc3nccs3)n2)CCC(Oc2cccc(Cl)c2F)CC1` (stereo unspecified), the Potency in [1] was 166 nM (active); in assay [3], 235 nM (active); in assay [4], 590 nM (active); in assay [6], 74.3 nM (active); in assay [7], 264 nM (active); in [8], 935 nM (active). For the same compound, the values for the Potency in assay [9], in assay [10] and in [12] were 235 nM (active), 1.32 µM (active) and 23.5 nM (active), respectively. In addition, the Potency result in assay [2] and in [20] was “inactive” throughout.
In the case of `CCc1c2c(nc3ccc(O)cc13)-c1cc3c(c(=O)n1C2)COC(=O)[C@]3(O)CC`, the Potency in [1] is 37.2 nM (active); in [2] it was 0.187 µM (active); in assay [3], 11.8 nM (active); in assay [4], 187 nM (active); in assay [6], 743 nM (active); in [13], 132 nM (active). Also, the Potency in assay [19] was 332 nM (active); in [7], 166 nM (active); in [8], 526 nM (active); in assay [14] it was 37.2 nM (active); in assay [9], 1 nM (active); in assay [20], 332 nM (active). The Potency in assay [15] is 0.0469 µM (active); in assay [16], 66.2 nM (active); in [17], 5.9 nM (active); in assay [10], 0.0662 µM (active); in [11], 187 nM (active); in assay [18], 0.118 µM (active).
`CNC(=O)c1nn(C)c2c1C(C)(C)Cc1cnc(Nc3ccc(N4CCN(C)CC4)cc3)nc1-2`: the Potency in assay [1] is 1050 nM (active); in assay [2], 2.64 µM (active); in [3] it was 1180 nM (active); in assay [4], 4690 nM (active); in [6], 4690 nM (active); in assay [13], 935 nM (active). Besides, the Potency in assay [19] was 833 nM (active); in assay [7], 1480 nM (active); in assay [8], 3720 nM (active); in [9], 743 nM (active); in assay [15], 4.69 µM (active); in assay [16] it was 2350 nM (active). For the same compound, the Potency was 662 nM (active) in assay [17]; 1.66 µM (active) in assay [10]; 1050 nM (active) in [11]; 2.96 µM (active) in assay [18]; 132 nM (active) in assay [12].
